Assay results from article PMC7819943, “Rice protein-binding microarrays: a tool to detect cis-acting elements near promoter regions in rice”.
In all, about 35,000 sequences were measured (“fluorescence intensity (a.u.)”: median about 10,000, highest 2% from about 52,000 on). The full list was thinned out, with the highest values kept by preference.

These sequences were tested against T1, OsWOX13 (Oryza sativa, UniProt Q5QMM3 1-267) (assay: protein-binding microarray (RPBM); PBS, 2% BSA, 51.3 ng/ul salmon testes DNA, 50 uM zinc acetate, 200 nM TF, 25 C, 1 h; high values mean tight binding). Settings: protein: recombinant; tags: N-terminal polyhistidine and DsRed monomer fusion (pET32a); label: CyDye5-dUTP incorporated in the synthesized complementary strand; 3' TTTTT single-stranded linker to array surface; dsDNA, one strand shown.
T1 sequence: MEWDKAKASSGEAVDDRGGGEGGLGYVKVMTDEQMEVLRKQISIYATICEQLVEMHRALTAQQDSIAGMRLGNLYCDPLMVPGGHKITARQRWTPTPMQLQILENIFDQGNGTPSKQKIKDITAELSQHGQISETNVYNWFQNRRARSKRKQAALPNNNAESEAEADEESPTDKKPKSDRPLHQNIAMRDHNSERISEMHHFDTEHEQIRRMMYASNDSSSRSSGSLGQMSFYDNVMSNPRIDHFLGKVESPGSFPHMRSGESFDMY
How it was run: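 Per-feature fluorescence intensity (arbitrary units), read on an Axon 4000B scanner, is the binding signal. Transcription factors carrying an N-terminal polyhistidine tag and DsRed fusion were expressed in E. coli BL21-CodonPlus and purified on Ni–NTA. A custom Agilent array, made double-stranded by primer extension with Cy5-dUTP and blocked with 2% BSA, was incubated with 200 nM protein in PBS, 2% BSA, salmon testes DNA and 50 µM zinc acetate at 25 °C for 1 h and then washed.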

Row | Sequence | binding signal
1 | CTAAATTTGTAATTGTAATGTACTACTTTAATCCTTCGTACGGAGTCACCTAGTGCAG | 53100 fluorescence intensity (a.u.)
2 | ACAAAATAAAATGATGGGCATTTTCTTCAGTTACAATTTCCGGAGTCACCTAGTGCAG | 3910 fluorescence intensity (a.u.)
3 | AATTGATGATGAAATAATGAATGATATTTGACAAGGAGCTCGGAGTCACCTAGTGCAG | 17300 fluorescence intensity (a.u.)
4 | AATAATTGAATATATTTTCATAATAAATTTGTCTTGGGTTCGGAGTCACCTAGTGCAG | 44400 fluorescence intensity (a.u.)
5 | TACCGATAATTTGTTATAGATCCCTAGACGTACATTCCTCCGGAGTCACCTAGTGCAG | 19900 fluorescence intensity (a.u.)
6 | TTAAATTTATACCCCACTTATATCTCACTTACACATCACTCGGAGTCACCTAGTGCAG | 7930 fluorescence intensity (a.u.)
7 | TGAGTGATGACAGTAAGTAACTGAATCTGCTGAGTTCTGACGGAGTCACCTAGTGCAG | 6590 fluorescence intensity (a.u.)
8 | CACTATTAATTGTGCTTAGAGCAAGTTTAATAGTGTAGCCCGGAGTCACCTAGTGCAG | 9860 fluorescence intensity (a.u.)
9 | CTAAATTATACGGAGATGATAATGTAGTTACAGTGCAGTTCGGAGTCACCTAGTGCAG | 21900 fluorescence intensity (a.u.)
10 | TGCACCAATTTGATTGATACCAATTTGCTTTAATTTCGTCCGGAGTCACCTAGTGCAG | 57200 fluorescence intensity (a.u.)
11 | AGTGATTATAATATTGTTCACAAATTTACAAACCTCTCATCGGAGTCACCTAGTGCAG | 36700 fluorescence intensity (a.u.)
12 | AGAAATTGAACGTGATTAACGGGGAGGGCACTAGTGAGGCCGGAGTCACCTAGTGCAG | 53000 fluorescence intensity (a.u.)
13 | GGCTATTTCGTCCCAATTACCAATGGGCTAATTTTGGATCCGGAGTCACCTAGTGCAG | 5000 fluorescence intensity (a.u.)
14 | TTGTTAATTACCTTGTTTAATTAATTTCGCTAGCTTAGATCGGAGTCACCTAGTGCAG | 44700 fluorescence intensity (a.u.)
15 | TAAATTTAAACGGTAAATTAAGGAGAGGGAGGTCATTCTTCGGAGTCACCTAGTGCAG | 6560 fluorescence intensity (a.u.)
16 | GGTAATTGATTATGCACCTGATCTAGATACATGTACAGCTCGGAGTCACCTAGTGCAG | 61800 fluorescence intensity (a.u.)
17 | TTGTGATTGATTTCACACCCAAACAACAAGTAGTCAGCTACGGAGTCACCTAGTGCAG | 61300 fluorescence intensity (a.u.)
18 | TCTAAATGATTGTTATTTTCTTTCCTATTGTAAAGTTCAACGGAGTCACCTAGTGCAG | 18900 fluorescence intensity (a.u.)
19 | ATTCATTAATCTGTACTAATTGATATTGCTAAGCAGCTGCCGGAGTCACCTAGTGCAG | 34200 fluorescence intensity (a.u.)
20 | GGCGCACTGATTGTTCATGATTGATGCAGTGATCCGGGCACGGAGTCACCTAGTGCAG | 59600 fluorescence intensity (a.u.)
21 | GTTGATTTGTGTTTTGACTTTTGAAAAGACTACTGTTACTCGGAGTCACCTAGTGCAG | 27500 fluorescence intensity (a.u.)
22 | ATGAATCTAGTCAGATTGGCCAATTTGATTTGTTTTACTCCGGAGTCACCTAGTGCAG | 9360 fluorescence intensity (a.u.)
23 | ATGATGATTGTTAGTGGATGATGATGTGTCATCTTGTTAACGGAGTCACCTAGTGCAG | 38400 fluorescence intensity (a.u.)
24 | ATGGGTGATTAATCCTAGAATAATGTATCTAGACAGAATCCGGAGTCACCTAGTGCAG | 4120 fluorescence intensity (a.u.)
25 | ATTTTCTCAATTTATCTCACTCATATAAACTCCAAATTGGCGGAGTCACCTAGTGCAG | 6170 fluorescence intensity (a.u.)
26 | TTAATTATTGTGAGTAATAGATTAACGACACACGTGTTGACGGAGTCACCTAGTGCAG | 23300 fluorescence intensity (a.u.)
27 | GAATAACAGACATATCATATTTGTTGCCTCCTGGTGGCTACGGAGTCACCTAGTGCAG | 7840 fluorescence intensity (a.u.)

Row | Sequence | binding signal
28 | ATTGACTTGACGACCGCCATGAATTCATCTCATCTCATCTCGGAGTCACCTAGTGCAG | 5970 fluorescence intensity (a.u.)
29 | TGGCGGATTGATCTGGAGGTGGGCTTGTTGGGGTTGCTGTCGGAGTCACCTAGTGCAG | 14400 fluorescence intensity (a.u.)
30 | CACCATGATTGATTGCTCCATGCACACACATTGAGACACGCGGAGTCACCTAGTGCAG | 59700 fluorescence intensity (a.u.)
31 | AATATGATTGCTTTGTGGGTGTATGGTTCATTTTCAATGGCGGAGTCACCTAGTGCAG | 47700 fluorescence intensity (a.u.)
32 | GTTAATTAGATCATGATAAAGATTAATGTATAGATCGAGGCGGAGTCACCTAGTGCAG | 62000 fluorescence intensity (a.u.)
33 | CAAATAAACAGGGTTCAGTCAAACTCAAGTGAATGAATTGCGGAGTCACCTAGTGCAG | 11500 fluorescence intensity (a.u.)
34 | AAAAGAATAATTTATTGTCTTGTTCAGTTAATCCCTCCCTCGGAGTCACCTAGTGCAG | 3330 fluorescence intensity (a.u.)
35 | TGAAATTGGAATGATGTGAAGGAAAAGTTGGAAGTTTGTGCGGAGTCACCTAGTGCAG | 20700 fluorescence intensity (a.u.)
36 | ATGATAGATTAAATCAAATTATCATGTTATGGGTATAGCCCGGAGTCACCTAGTGCAG | 53200 fluorescence intensity (a.u.)
37 | ATTCTCTCTTTTGCTCGCTTTGTTCCCTTTTCTTTCTTTTCGGAGTCACCTAGTGCAG | 3770 fluorescence intensity (a.u.)
38 | GTTTTCCTAATTAATTGCTAGCTCGATTTGCTCGGTGATCCGGAGTCACCTAGTGCAG | 29900 fluorescence intensity (a.u.)
39 | TATTGATTGGTTCAGATGGAGACATGTGCAACTTCGTGCTCGGAGTCACCTAGTGCAG | 61700 fluorescence intensity (a.u.)
40 | GGGAAGGCGGCGATTGATTTGATTTGACCAAGATTGGTCGCGGAGTCACCTAGTGCAG | 28700 fluorescence intensity (a.u.)
41 | GTTAGGGTTTTCTTTTGATTGTCAGGGTTTTCTTTTGATTCGGAGTCACCTAGTGCAG | 3960 fluorescence intensity (a.u.)
42 | CATTTGACTGAACAAGAACAGTAGGATCAATCTTTGTGCACGGAGTCACCTAGTGCAG | 16900 fluorescence intensity (a.u.)
43 | AGTGTAATTAACTTTCTTCTTCTCTCCAACTGCTTCAGCTCGGAGTCACCTAGTGCAG | 11200 fluorescence intensity (a.u.)
44 | ATGTCGACATACGTAATTAATGTACACTCAGAACATGTCGCGGAGTCACCTAGTGCAG | 4870 fluorescence intensity (a.u.)
45 | TAACAAACTATTCCTAATTAATAGATAAACTGCCATGCCGCGGAGTCACCTAGTGCAG | 8390 fluorescence intensity (a.u.)
46 | AACTGATATGTAGGGTATGATTGTAATGAAATTACGATTGCGGAGTCACCTAGTGCAG | 10700 fluorescence intensity (a.u.)
47 | AATCCATAATTAGAGAATGTTTACTGTAGCATCACATAGGCGGAGTCACCTAGTGCAG | 15900 fluorescence intensity (a.u.)
48 | TATAATTGAATAAATTTTCATATTATATTTATCTTGTGTTCGGAGTCACCTAGTGCAG | 63100 fluorescence intensity (a.u.)
49 | TACTACTAATTATATGCCGATTGAGAGTGTTGTAGCGTCACGGAGTCACCTAGTGCAG | 17700 fluorescence intensity (a.u.)
50 | GACTAACACCCTAGACTGATTAATCAAAGCATTGTGCATGCGGAGTCACCTAGTGCAG | 16800 fluorescence intensity (a.u.)
51 | ATAATATTTAATATTTAATTAATTATGTGCTAATAAATCGCGGAGTCACCTAGTGCAG | 14300 fluorescence intensity (a.u.)
52 | TATGAATTGACTATTATATTGGCTATGGATGATTTGTAGTCGGAGTCACCTAGTGCAG | 30100 fluorescence intensity (a.u.)
53 | GCGTAATAGTAATAATTGATTAATGGTGACACGAGAAGGACGGAGTCACCTAGTGCAG | 46600 fluorescence intensity (a.u.)
54 | CCTGATTAATTGGGTCGTCGTTCCATTCCCAGCCGATCGACGGAGTCACCTAGTGCAG | 65200 fluorescence intensity (a.u.)
